Growth data for 40 compounds are collected here from PubChem BioAssay (NCI).

The structures appear in SMILES notation. About 83,000 compounds went through this panel and 20% of them were active in at least one assay; those are over-represented in the sample as a whole.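 How to read the values: 0–100, growth inhibition (40 = 60% inhibited); 0, no net growth; -100 to 0, cell death (-40 = 40% of starting cells died; -100 = all dead).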 The source made the active and inactive calls. Rule for the calls: active = growth percent below 10; inactive = the rest.

The test system of this assay is MDA-MB-468 breast. Briefly: NCI-60 one-dose screen, 48 h (100 = growth as untreated, 0 = no growth, -100 = all killed). The conditions noted are these: 10 µM unless noted.
In the case of `Cc1ccccc1NC(=O)c1cc2ccccc2cc1O`, the growth is 79.5% (inactive).

On to `O=C(NNc1nc2cc(F)ccc2n2c(CN3CCOCC3)ccc12)c1ccccc1`, for which the growth is -27.9% (active). In the case of `COc1nc2c(c(=O)n1C)CN(c1ccccc1)C(=O)CN2C`, the growth was 4.41% [100 µM] (active). Turning to `COc1cccc(C(=O)Nc2ccc(CN3CCc4nc5cc(OC)c(OC)cc5cc43)cc2)c1`, the growth is 63.6% (inactive). Next, `CN1CCN(Cc2ccc(C(=O)Nc3cncc(C#Cc4cnc5cccnn45)c3)cc2C(F)(F)F)CC1`: 61.1% (inactive); `CCCCCCCCCC(=O)Oc1ccc(/C(=C(/C)Cc2cccc(OC)c2)c2ccc(OCCN(C)C)cc2)cc1`: 103% (inactive). For `COc1cc(-c2nn(-c3cccc(NC(=O)CCNc4ccc(N5CCOCC5)cc4)c3)cc2-c2ccncc2)ccc1Cl`, the growth was 30.7% (inactive). Next, `O=S(=O)(NC1c2ccccc2Oc2ccccc21)c1cc(Cl)ccc1Cl`: 78.9% (inactive); `O=c1ccc(N=Nc2ccccc2)ccc1Cl`: -51.2% (active); `Cc1ccc(C2SCC(=O)N2NC(=O)c2[nH]c3ccc(F)cc3c2-c2ccccc2)cc1` (stereo not given): 96% (inactive). Next, `OCCCc1ccccc1`: 104% (inactive); `O=C1CCC23OC(c4ccccc4N12)C(O)C(O)C3O` (stereo not given): 114% (inactive). Consider `O=C1CC(=O)N(C(=O)c2nn(-c3ccc(Cl)cc3)cc2O)N1`, for which the growth was 62.4% (inactive). Regarding `Cc1ccc(NC(=O)c2ccccc2Cl)cc1`, the growth was 114% (inactive). Next, `Cc1ccc(S(=O)(=O)NNC(=O)/C(=C\c2ccc(Cl)cc2)c2nc3ccccc3s2)cc1`: 111% (inactive); `CCOC(=O)c1ccc2c(c1)c1c(C)c3cccnc3c(C)c1n2C`: 64.4% (inactive); `COc1ccc(C(=O)/C=C/c2cccnc2Nc2cc(OC)c(OC)c(OC)c2)cc1`: 9.95% (active).

Take `O=C(Nc1cccnc1Nc1ccc(F)cc1)c1cn(Cc2cccc(Oc3ccccc3)c2)nn1`: the growth was 63.5% (inactive). Next, `Oc1ccccc1-c1nnc(COc2ccc(Cl)cc2Cl)o1`: 58.7% (inactive); `C=C(CNCCO)[C@@H]1CC[C@]2(CO)CC[C@]3(C)[C@H](CC[C@@H]4[C@@]5(C)CCC(NCCO)C(C)(C)[C@@H]5CC[C@]43C)[C@@H]12` (stereo not given in full): 51% (inactive); `Cn1cc(-c2csc(-c3cn(C)c4ccccc34)n2)c2cnccc21`: -27.1% (active). Next, `O=C1/C(=C/c2ccccc2)CCc2nc3ccccc3c(/C=C/c3ccc(Cl)cc3)c21`: 83.5% (inactive); `CCOC(=O)c1c(NC(=O)c2ccccc2)sc2c(O)c(CN(CC)CC)ccc12`: -2.82% (active); `OCC1OC(O)C(O)C(O)C1O` (stereo not given): 121% (inactive).

For `C=C(C)[C@@H]1CC[C@]2(C(=O)OC)CC[C@]3(C)[C@H](CC[C@@H]4[C@@]5(C)CC/C(=N\OCCC(=NCCC#N)NOCCC#N)C(C)(C)[C@@H]5CC[C@]43C)[C@@H]12`, the growth is 4.41% [100 µM] (active).

In the case of `CN(Cc1cnc2nc(N)nc(N)c2n1)c1ccc(C(=O)NC(CCC(=O)O)C(=O)O)cc1` (stereo not given), the growth was 6.99% (active). Next, `N#Cc1ccc(NC(=O)Nc2ccc(Oc3ccc(NC(=O)Nc4ccc(C#N)cc4)cc3)cc2)cc1`: 26% (inactive); `COc1ccc(C2CC(=O)Nc3c2c(C)nn3-c2nc3ccccc3[nH]2)cc1` (stereo not given): 101% (inactive); `N#CCc1cccc2ccccc12`: 112% (inactive). On to `Cc1ccc(NC(=O)c2sc3nc4c(cc3c2N)C(=O)CCC4)cc1`, for which the growth is 32.7% (inactive). Next, `Cc1c2cnccc2c(C)c2c1c1cc(CO)ccc1n2C`: -65.7% (active). Next, `COc1ccc2[nH]cc(-c3nn4cc(-c5ccncc5)nc4s3)c2c1`: 29.2% (inactive).

`CCOC(=O)c1c(Nc2ccccc2)nn2c(-c3ccco3)c(C#N)cnc12`: the growth was 89.4% (inactive). Next, `O=c1[nH]c(=O)n(Cc2ccc(F)cc2)cc1F`: 102% [50 µM] (inactive); `CC1(C)[C@@H](O)CC[C@]2(C)[C@H]3CC[C@@H]4[C@H]5[C@H](C(=O)/C=C\c6ccncc6)CC[C@]5(O)CC[C@@]4(C)[C@]3(C)CC[C@@H]12`: 17.5% (inactive); `COc1cc(C2C3=C(COC3=O)Nc3cc4c(cc32)OCO4)cc2c1OCO2` (stereo not given): -10.3% (active). Turning to `Cc1cc(C(NC(=O)CCCCCNc2cccc3c2C(=O)N(C2CCC(=O)NC2=O)C3=O)c2cccnc2)c(O)c2ncccc12` (stereo not given), the growth was -8.72% (active). Take `CCN(CC)c1cn(-c2ccc(S(N)(=O)=O)cc2)nn1`: the growth was 91.9% (inactive). Next, `COCCNCC(O)Cn1c2ccc(Cl)cc2c2cc(Cl)ccc21` (stereo not given): -43.9% (active). Next, `CCOC(=O)c1n[nH]n2c1nc(=O)c1cnn(C)c12`: 113% (inactive).
